# PubChem BioAssay (NCI)
# About 79,000 compounds went through this panel and 15% of them were active in at least one assay; those are over-represented in the sample as a whole. Values without a mark were called inactive. Calls of active or inactive are those of the source. Cut-off read from the data, not from the text of the source: active = growth inhibition above about 70%; inactive = the rest.
# What was measured:
# [1] = NCI Yeast Anticancer Drug Screen. Data for the rad50 strain (AID 155);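 note: 0% = growth of vehicle-only cultures of the same strain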; conditions: S. cerevisiae rad50 strain growth inhibition, active compounds read high
# Method in brief: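 Genetically altered yeast (DNA repair pathway); compound treatment; growth inhibition vs vehicle ctrl.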
# [2] = NCI Yeast Anticancer Drug Screen. Data for the mec2-1 strain (AID 157); conditions: S. cerevisiae mec2-1 strain, active compounds read high
# Method in brief: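 Compounds were applied to mec2-1 yeast cells. Their growth was then compared with that of vehicle-treated cultures to give growth inhibition.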
# [3] = NCI Yeast Anticancer Drug Screen. Data for the sgs1 mgt1 strain (AID 161);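 note: 0% = growth of cultures given vehicle only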; conditions: S. cerevisiae sgs1 mgt1 strain, active compounds read high
# Method in brief: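 Percent growth inhibition was derived by comparing compound-exposed mutant yeast with vehicle-exposed cultures. The strain carries alterations in DNA damage repair.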
# [4] = NCI Yeast Anticancer Drug Screen. Data for the cln2 rad14 strain (AID 165);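 note: 0% = growth equal to vehicle treated cultures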; conditions: S. cerevisiae cln2 rad14 strain, active compounds read high
# Method in brief: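 Strain: cln2 rad14 yeast, altered in cell cycle control and DNA damage repair. Read-out: growth inhibition vs vehicle.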
# [5] = NCI Yeast Anticancer Drug Screen. Data for the bub3 strain (AID 167); conditions: S. cerevisiae bub3 mutant strain, active compounds read high
# Method in brief: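 Yeast carrying a defined mutation is treated with each compound, and growth is compared with that of vehicle-exposed cells to give inhibition.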
# [6] = NCI Yeast Anticancer Drug Screen. Data for the mlh1 rad18 strain (AID 175); conditions: S. cerevisiae mlh1 rad18 strain growth inhibition, active compounds read high
# Method in brief: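 A repair-deficient yeast strain is exposed to test compound, and growth is scored relative to vehicle-treated controls.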
# [7] = at 5.0 µM (retest, dose inferred, filed as 0.5)
# [8] = at 50.0 µM (retest, dose inferred, filed as 5.0)
SMILES,"growth inhibition [1, 7] [%]","growth inhibition [1, 8]",growth inhibition ([1]; at 50.0 µM),"growth inhibition [2, 7] [%]","growth inhibition [2, 8]",growth inhibition ([2]; at 50.0 µM),"growth inhibition [3, 7] [%]","growth inhibition [3, 8]",growth inhibition ([3]; at 50.0 µM),"growth inhibition [4, 7] [%]","growth inhibition [4, 8]",growth inhibition ([4]; at 50.0 µM),"growth inhibition [5, 7]","growth inhibition [5, 8]",growth inhibition ([5]; at 50.0 µM),"growth inhibition [6, 7]","growth inhibition [6, 8]",growth inhibition ([6]; at 50.0 µM)
CCOC(=O)Nc1nc2ccc(SC#N)cc2s1,8,85% (active),92.9% (active),1,81% (active),64.8%,9,96% (active),79.8% (active),6,88% (active),57.5%,23%,93% (active),88.2% (active),9%,94% (active),50.5%
CN(C)Cc1cc(N=Nc2ccc(Cl)c(Cl)c2)ccc1O,-16,46%,86.5% (active),-11,31%,64.4%,-20,44%,82.7% (active),-31,34%,71.8% (active),-33%,40%,88.5% (active),0%,56%,84.7% (active)
O=C(O)c1ccccc1-c1c2cc(I)c(=O)c(I)c-2oc2c(I)c(O)c(I)cc12,20,98% (active),98.9% (active),15,99% (active),99.5% (active),12,97% (active),99.2% (active),5,98% (active),99% (active),2%,98% (active),98.9% (active),34%,99% (active),98.8% (active)
CS(=O)(=O)c1nnnn1-c1ccccc1,-21,93% (active),99.2% (active),-24,97% (active),99.5% (active),-18,96% (active),99% (active),-49,94% (active),97.3% (active),-34%,95% (active),99.4% (active),-62%,96% (active),99.5% (active)
CCOC(=O)Cc1csc2[n+]1C(=O)/C(=C/c1ccc(OC)c(OC)c1)S2,-11,11%,95.2% (active),-14,10%,94.2% (active),-11,14%,94.2% (active),-1,8%,93% (active),-22%,-2%,95.7% (active),-17%,17%,93% (active)
O=C(O)c1ccccc1-c1c2ccc(=O)c(Br)c-2oc2c(Br)c(O)ccc12,13,93% (active),87.5% (active),42,99% (active),98% (active),33,98% (active),99.5% (active),14,96% (active),97.5% (active),-1%,96% (active),96.4% (active),49%,97% (active),97.8% (active)
CCCCOC(c1ccccc1)N1CCCCC1 (stereo not given),0,6%,28.8%,0,11%,-10.7%,-3,6%,35.8%,-3,-12%,-13.6%,-4%,-4%,4.15%,-4%,-3%,7.35%
O=[N+]([O-])c1ccc2c(c1)Cc1cc(Cl)ccc1-2,7,6%,14.1%,2,5%,-13.9%,1,-2%,-11.4%,-5,3%,81.4% (active),4%,7%,-14.3%,6%,5%,46.1%
Cc1ccccc1Sc1ncnc2ccccc12,2,34%,85.5% (active),3,49%,73.8% (active),-13,70% (active),55.5%,1,-1%,5.45%,-5%,7%,37.6%,-7%,48%,70.9% (active)
CCC(=O)Oc1ccc(-c2ccccc2)cc1Cl,-3,98% (active),97% (active),-3,99% (active),98.2% (active),-2,96% (active),97.5% (active),-2,98% (active),96% (active),14%,99% (active),98.8% (active),0%,98% (active),98.2% (active)
CSC(SC)(C(=O)O)c1cc(C)no1,-7,-23%,19.4%,-17,-2%,16.6%,-17,-15%,2.55%,-7,10%,45.2%,14%,7%,5.2%,-2%,-21%,1.2%
O=c1cc(N=Nc2ccc(Cl)c(Cl)c2)[nH]c(=O)[nH]1,37,95% (active),85.8% (active),25,97% (active),86.6% (active),54,97% (active),88.7% (active),32,97% (active),89.5% (active),73% (active),97% (active),86.8% (active),41%,96% (active),82% (active)
O=[N+]([O-])c1ccc(Sc2ccsc2)c([N+](=O)[O-])c1,4,79% (active),46.5%,14,87% (active),34.5%,21,93% (active),48.5%,4,61%,31.8%,11%,86% (active),41.5%,45%,96% (active),78.8% (active)
Cn1c(=O)c2c(nc([N+](=O)[O-])n2C)n(C)c1=O,2,48%,74.6% (active),9,39%,63.8%,4,39%,76.9% (active),-2,18%,45.6%,12%,75% (active),79.3% (active),0%,41%,68%
COc1ccc(OC)c(NC(=O)CCCC(=O)CC(=O)c2cccnc2)c1,63,62%,4.45%,50,53%,1.8%,69,70% (active),-5.2%,53,55%,39.8%,57%,62%,-4.8%,63%,63%,-8.55%
Clc1cc(Cl)c2c(c1)nc(Cl)c1cc(Cl)ccc12,-13,1%,97% (active),-13,7%,99% (active),-5,1%,97.6% (active),-1,2%,98.5% (active),-5%,1%,98.7% (active),-14%,-20%,98.6% (active)
O=C1c2c(Br)sc(Br)c2[C@@H](NC(=O)C(F)(F)F)C1Br (stereo not given in full),8,99% (active),89.3% (active),3,97% (active),81.2% (active),19,99% (active),97% (active),-1,93% (active),28.1%,-3%,94% (active),80% (active),17%,99% (active),91.8% (active)
CCOC(=O)c1c[nH]cc1-c1cn(S(=O)(=O)c2ccccc2)cc1C,38,12%,29.2%,34,14%,18.2%,69,21%,49.6%,38,15%,43.5%,89% (active),38%,44%,82% (active),28%,49%
C#CCCOC(=O)CC1=C(C)/C(=C/c2ccc(S(C)=O)cc2)c2ccc(F)cc21 (stereo not given),23,88% (active),84.3% (active),18,84% (active),90.2% (active),65,73% (active),88% (active),43,41%,85.2% (active),51%,85% (active),86.4% (active),21%,83% (active),85.9% (active)
CCOC(=O)/C(C)=N/Nc1cc(Cl)ccc1O,0,55%,95.5% (active),4,32%,94% (active),4,42%,58%,-62,51%,70.8% (active),-6%,-15%,34.5%,7%,63%,88.8% (active)
